Reference: PubChem BioAssay AID2603 (Johns Hopkins Ion Channel Center, 2010)
Results with a measured potency or affinity are listed apart. Calls of active or inactive are those of the source.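 The calls were made as follows: active = a compound that raises KCNQ2 potassium channel current at -35 mV at one or more tested doses; inactive = no rise at any dose.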

The compounds below were run against Potassium voltage-gated channel subfamily KQT member 2 (Rattus norvegicus) (UniProt O88943) (assay: potentiation of rat KCNQ2 current – cell-based, automated electrophysiology, mechanism study for KCNQ2 potentiator project, dose response (AID 2603)). Settings: KCNQ2-CHO cells, automated patch clamp current potentiation; at 30 µM (top of the series).
Chain of Potassium voltage-gated channel subfamily KQT member 2 (Rattus norvegicus) (O88943 whole entry, looked up): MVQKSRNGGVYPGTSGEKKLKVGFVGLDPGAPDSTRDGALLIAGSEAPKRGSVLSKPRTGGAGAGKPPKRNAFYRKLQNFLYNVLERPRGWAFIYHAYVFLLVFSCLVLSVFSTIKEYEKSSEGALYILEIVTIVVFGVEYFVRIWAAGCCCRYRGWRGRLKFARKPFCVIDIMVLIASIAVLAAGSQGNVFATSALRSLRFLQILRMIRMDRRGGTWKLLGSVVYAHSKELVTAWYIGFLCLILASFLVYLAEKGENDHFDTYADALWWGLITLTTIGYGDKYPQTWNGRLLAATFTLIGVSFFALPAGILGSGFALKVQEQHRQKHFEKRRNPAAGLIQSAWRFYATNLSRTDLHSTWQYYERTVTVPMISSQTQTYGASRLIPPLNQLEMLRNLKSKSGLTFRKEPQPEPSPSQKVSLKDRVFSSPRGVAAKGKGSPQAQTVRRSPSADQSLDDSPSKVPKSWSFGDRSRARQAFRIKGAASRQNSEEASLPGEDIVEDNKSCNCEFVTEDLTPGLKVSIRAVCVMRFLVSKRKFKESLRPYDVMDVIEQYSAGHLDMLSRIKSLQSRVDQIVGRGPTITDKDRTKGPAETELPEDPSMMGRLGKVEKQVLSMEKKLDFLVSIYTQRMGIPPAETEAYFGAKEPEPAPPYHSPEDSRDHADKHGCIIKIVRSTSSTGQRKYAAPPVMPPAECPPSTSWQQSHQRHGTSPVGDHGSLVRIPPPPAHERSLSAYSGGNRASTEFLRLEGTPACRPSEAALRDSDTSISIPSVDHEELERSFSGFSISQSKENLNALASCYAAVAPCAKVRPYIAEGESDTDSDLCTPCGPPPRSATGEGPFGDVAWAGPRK

Structure (SMILES) | potentiation | outcome
CC1=C(C(=O)OCC2CCCCC2)C(c2cccc(O)c2)NC(=O)N1 (configuration not stated) | 57 | 
Cc1ccc(C(=O)NC2(O)C(=O)c3ccccc3C2=O)cc1C |  | inactive
Oc1c(Br)cc(Br)cc1C=Nc1ccc2[nH]ncc2c1 |  | inactive
S=C(NCCc1cccc(Cl)c1)NCc1ccccc1 |  | inactive
CC1(C)CCc2cc(-c3ccn(S(=O)(=O)c4ccccc4Cl)n3)ccc2O1 |  | inactive
COc1ccc(C(=O)CCS(=O)(=O)c2ccc(F)cc2)cc1OC |  | inactive
CCC(O)(CC)C(=O)N(Nc1ccc(C)cc1)c1ccc(C)cc1 | 62.7 | 
CC(C)c1ccc2nc(NC(=O)C3CC3)sc2c1 |  | inactive
Nc1cc(N2CCCCC2)c(Cl)cc1[N+](=O)[O-] |  | inactive
Cc1nn(-c2cccc(C(F)(F)F)c2)c(Cl)c1/C=N/Nc1cccc(C(=O)O)c1 |  | inactive
O=c1c(O)c(-c2cccs2)oc2ccc(Cl)cc12 |  | inactive
Cc1ccc(C(C2=C(O)CC(C)(C)CC2=O)C2C(=O)CC(C)(C)CC2=O)o1 (configuration not stated) |  | inactive
O=C(O)c1cc(NN=C2c3ccccc3-c3ccccc32)ccc1Cl | 81.9 | 
O=C(Cc1ccccc1)Nc1cccc(N2CCCC2)c1 |  | inactive
CCCCCC/C(C)=C1/SC(=S)NC1=O |  | inactive
CC1=C(C)/C(=N\OS(=O)(=O)c2ccccc2)C=CC1=O |  | inactive
COc1cc(C)c(C(=O)Oc2cc(C)c(C(=O)O)c(O)c2)c(O)c1 | 72.4 | 
